Measured values reported in PubChem BioAssay (NCATS).
Results filed as inconclusive are left out. Activity calls are given as the source filed them. Calls come from the whole dose curve; as a rule, active = well fitted inhibition curve with a large enough effect; inconclusive = small, poorly fitted or top-dose-only effect; inactive = flat fitted curve, though single readings scatter.

Test system: CRL-7250
Test: qHTS assay to identify novel small-molecules to repurpose for Merkel cell carcinoma treatment (AID 1296009); note: nearly all actives have a fitted effect of over 60% in size
Settings: MCC and control cell lines, CellTiter-Glo viability, 72 h; series mostly up to 92 µM; activity change, negative = cytotoxicity: at the top concentration
Outline: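 After compound transfer in DMSO, plates were kept 72 hr at 37 degree celsius. Luminescent ATP signal from CellTiter-Glo served as viability measure, normalized against DMSO and no-cell controls.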

Structure (SMILES)	outcome
CC(=O)OCC1(O)CCC2C(COC3OC(CO)C(O)C(O)C3OC(=O)/C=C/c3ccc(O)cc3)=COC(OC(=O)CC(C)C)C21 (configuration not stated)	inactive [at 17.4 µM]
CC(=O)c1c(C)cc(O[C@@H]2O[C@H](CO)[C@@H](O)[C@H](O)[C@H]2O)cc1O	inactive
CC(C)(C)NS(=O)(=O)c1cncc(-c2cc(F)c3nc(N)nn3c2)c1	inactive
O=c1[nH]ccc2nc(-c3ccc(CN4CCC(c5nc(-c6ccccn6)n[nH]5)CC4)cc3)c(-c3ccccc3)cc12	inactive
C/C=C1/[C@H](O[C@@H]2O[C@H](CO)[C@@H](O)[C@H](O)[C@H]2O)OC=C(C(=O)OC)[C@H]1CC(=O)O[C@@H]1O[C@H](CO)[C@@H](O)[C@H](O)[C@H]1O	inactive [at 17.4 µM]
NC(=O)c1cccc(-c2cc(O)cc(OC(=O)NC3CCCCC3)c2)c1	inactive [at 17.4 µM]
COc1ccc(O[C@@H]2O[C@H](CO)[C@@H](O)[C@H](O)[C@H]2O)cc1OC	inactive
O=C(O)Cc1cc(I)c(Oc2ccc(O)c(I)c2)c(I)c1	inactive
CC1(C)O[C@H]2CC(=O)OC[C@@]23C1=C(O)C(=O)[C@]1(C)C3CC[C@@]2(C)[C@H](c3ccoc3)OC(=O)[C@H]3O[C@]321 (some centres not stated)	inactive [at 17.4 µM]
CC(C)=CCCC1(C)Oc2cc3c(c4c2C2C(O4)C(C)(O)CCC21)CN(C(CCC(=O)O)C(=O)O)C3=O (configuration not stated)	inactive [at 17.4 µM]
COC(=O)c1ccccc1O[C@@H]1O[C@H](CO)[C@@H](O)[C@H](O)[C@H]1O[C@@H]1O[C@@H](C)[C@H](O)[C@@H](O)[C@H]1O	inactive [at 17.4 µM]
CC(=O)OC1CC(C(C)(C)O)OC2CCC3(C)OC4=C(C(=O)C=C5C(C)C(OC(C)=O)C6(C)C(C)OC546)C(O)C3C12C (configuration not stated)	inactive [at 17.4 µM]
